Assay results published in the supplement of paper PMC13380429.

Test system: Vero E6 infected with SARS-CoV-2
Test: inhibition of SARS-CoV-2 cytopathic effect; higher = more antiviral protection, active = above 15
Details: 48 h

Measured: inhibition of SARS-CoV-2 cytopathic effect

CCN(CCNC(=O)Nc1ccccc1Br)c1cccc(C)c1
inactive: 1 nM -0.09% | 8.33 nM 2.65% | 100 nM -0.41% | 833.33 nM -0.7% | 10000 nM 0.98%

Cc1ccc2c(c1)c1c3n2CCNC3CCC1 (stereo not given) [pirlindole]
inactive: 1 nM -1.68% | 8.33 nM -2.42% | 100 nM -1.65% | 833.33 nM 0.99% | 10000 nM -3.66%

O=C1C[C@@H](c2ccc(O)cc2)Oc2cc(O)ccc21
inactive: 1 nM -0.59% | 8.33 nM 2.87% | 100 nM 2.13% | 833.33 nM 1.65% | 10000 nM 12%

O=c1c(O)c(-c2ccc(O)cc2)oc2cc(O)cc(O)c12 [kaempferol]
inactive: 1 nM -3.6% | 8.33 nM 12% | 100 nM -1.58% | 833.33 nM 1.56% | 10000 nM 11.2%

CCCCOc1cc(C(=O)NCCN(CC)CC)c2ccccc2n1 [cinchocaine]
inactive: 1 nM -2.14% | 8.33 nM -0.71% | 100 nM 1.11% | 833.33 nM 3.8% | 10000 nM 0.77%

Cc1ccc2c(Br)cc(Br)c(OC(=O)c3ccccc3)c2n1 [broxaldine]
inactive: 1 nM 0.35% | 8.33 nM 0.53% | 100 nM 4.07% | 833.33 nM 5.01% | 10000 nM 11.5%

O=S1(=O)c2cccc3cccc(c23)N1CCCN1CCN(c2ccc(F)cc2)CC1 [fananserin]
inactive: 1 nM -2.57% | 8.33 nM -1.46% | 100 nM -1.21% | 833.33 nM -2.34% | 10000 nM -0.89%

OCCn1cc(-c2ccc3c(c2)CC/C3=N\O)c(-c2ccncc2)n1
inactive: 1 nM 8.04% | 8.33 nM 9.39% | 100 nM 8.46% | 833.33 nM 10.2% | 10000 nM 8.08%

O=C1c2ccccc2S(=O)(=O)N1CCCCN1CCN(c2ncccn2)CC1 [ipsapirone]
inactive: 1 nM 4.62% | 8.33 nM 2.92% | 100 nM -3.31% | 833.33 nM 1.74% | 10000 nM 0.15%

N#CC(c1ccccc1)(c1ccccc1)c1ccccc1Cl
inactive: 1 nM 2.09% | 8.33 nM 1.23% | 100 nM 3.05% | 833.33 nM 3.49% | 10000 nM 3.88%

COC(=O)N[C@H](C(=O)N[C@@H](Cc1ccccc1)[C@@H](O)CN(Cc1ccc(-c2ccccn2)cc1)NC(=O)[C@@H](NC(=O)OC)C(C)(C)C)C(C)(C)C [atazanavir]
inactive: 1 nM -1.78% | 8.33 nM 2.1% | 100 nM 1.84% | 833.33 nM -0.5% | 10000 nM -0.09%

O=c1cc(-c2ccc(O)c(O)c2)oc2cc(O)cc(O)c12 [luteolin]
inactive: 1 nM 1.96% | 8.33 nM 0.53% | 100 nM -1.61% | 833.33 nM -0.15% | 10000 nM 7.72%

C[C@@H](C1=C(CCN(C)C)Cc2ccccc21)c1ccccn1 (racemic) [dimetindene]
inactive: 1 nM -0.06% | 8.33 nM 0.69% | 100 nM 0.085% | 833.33 nM 1.68% | 10000 nM 1.16%

Nc1ccc(O)c(C(=O)O)c1 [mesalazine]
inactive: 1 nM 1.06% | 8.33 nM -2.08% | 100 nM 1.03% | 833.33 nM -1.05% | 10000 nM -2.08%

C/C(=N\NC(=N)N)c1cc(NC(=O)CCCCCCCCC(=O)Nc2cc(/C(C)=N/NC(=N)N)cc(/C(C)=N/NC(=N)N)c2)cc(/C(C)=N/NC(=N)N)c1 [semapimod]
inactive: 1 nM 1.18% | 8.33 nM 2.42% | 100 nM 5.39% | 833.33 nM 7.62% | 10000 nM 7.5%

O=c1c(O)c(-c2ccc(O)cc2O)oc2cc(O)cc(O)c12 [morin]
inactive: 1 nM -1.74% | 8.33 nM -0.07% | 100 nM -0.4% | 833.33 nM -4.13% | 10000 nM 0.27%

CCOC(=O)C1=C(C)NC(C)=C(C(=O)OCC)C1c1ccccc1/C=C/C(=O)OC(C)(C)C [lacidipine]
inactive: 1 nM 2.1% | 8.33 nM -0.72% | 100 nM 0.07% | 833.33 nM 3.01% | 10000 nM 3.85%

O=C(Cc1cccc(OC(F)(F)F)c1)Nc1ccc(CCCCc2nnc(NC(=O)Cc3ccccn3)s2)nn1
inactive: 1 nM -1.49% | 8.33 nM -0.26% | 100 nM -1.18% | 833.33 nM -5.17% | 10000 nM -3.68%

Fc1ccc([C@@H]2CCNC[C@H]2COc2ccc3c(c2)OCO3)cc1 [paroxetine]
inactive: 1 nM -4.2% | 8.33 nM -2.01% | 100 nM -2.05% | 833.33 nM -1.89% | 10000 nM -13.1%

O=C(NO)c1ccc(O)c(O)c1 [didox]
inactive: 1 nM 1.58% | 8.33 nM 0.68% | 100 nM 1.83% | 833.33 nM -2.16% | 10000 nM -2.13%

FCc1ccc(OCCOc2ccc(Cl)cc2Cl)c(Cl)n1
inactive: 1 nM 2.16% | 8.33 nM 2.42% | 100 nM 2.11% | 833.33 nM 1.12% | 10000 nM 1.65%

N=C(N)NS(=O)(=O)c1ccc(N)cc1 [sulfaguanidine]
inactive: 1 nM 1.47% | 8.33 nM 1.27% | 100 nM -0.35% | 833.33 nM 0.47% | 10000 nM 1.22%

CN(C)C(=O)N[C@H]1CC[C@H](CCN2CCN(c3cccc(Cl)c3Cl)CC2)CC1 [cariprazine]
inactive: 1 nM -2.57% | 8.33 nM 1.1% | 100 nM -0.14% | 833.33 nM 3.01% | 10000 nM -3.84%

O=C(O)CC(S)C(=O)O (stereo not given) [mercaptosuccinic-acid]
inactive: 1 nM 0.69% | 8.33 nM 3.36% | 100 nM 4.14% | 833.33 nM 3.72% | 10000 nM -0.09%

CC(=O)[C@H]1CC[C@H]2[C@@H]3CCC4=CC(=O)CC[C@]4(C)[C@H]3CC[C@]12C [progesterone]
inactive: 1 nM -0.08% | 8.33 nM 0.75% | 100 nM 2.72% | 833.33 nM 2.43% | 10000 nM 5.82%

CC(=O)Nc1cccc(O)c1 [metacetamol]
inactive: 1 nM 1.03% | 8.33 nM 5.41% | 100 nM 3.07% | 833.33 nM 4.81% | 10000 nM 4.76%

NC(=S)N/N=C/c1ncccc1N [triapine]
inactive: 1 nM 2.87% | 8.33 nM -0.48% | 100 nM 4.4% | 833.33 nM 3.25% | 10000 nM -6.06%

CC[C@H](C)[C@H](N)C(=O)O [isoleucine]
inactive: 1 nM -1.51% | 8.33 nM -4.12% | 100 nM -0.12% | 833.33 nM 0.05% | 10000 nM 1.97%

N#Cc1ncccn1 [2-cyanopyrimidine]
inactive: 1 nM 4.29% | 8.33 nM 5.63% | 100 nM 4.71% | 833.33 nM 6.33% | 10000 nM 4.34%

CC#CCOC(=O)c1c(C)nc2sc3c(c2c1N)CCC(O)C3 (stereo not given)
inactive: 1 nM 1.8% | 8.33 nM 0.47% | 100 nM 3.12% | 833.33 nM -0.32% | 10000 nM 0.73%

C[C@]12C=CC(=O)C=C1CC[C@@H]1[C@@H]2[C@@H](O)C[C@@]2(C)[C@H]1CC[C@]2(O)C(=O)COC(=O)CCC(=O)O [prednisolone-hemisuccinate]
inactive: 1 nM -1.49% | 8.33 nM 0.74% | 100 nM 3.44% | 833.33 nM 3.76% | 10000 nM 1.85%

CCOc1ccn(-c2ccc(F)cc2)c(=O)c1C(=O)Nc1ccc(Oc2ccnc(N)c2Cl)c(F)c1
inactive: 1 nM 2.67% | 8.33 nM 1.32% | 100 nM -5.33% | 833.33 nM 2.11% | 10000 nM -3.09%

Nc1ccn([C@H]2CO[C@@H](CO)S2)c(=O)n1 [apricitabine]
inactive: 1 nM 0.27% | 8.33 nM 2.59% | 100 nM 0.92% | 833.33 nM 2.02% | 10000 nM -3.28%

Cc1ccc(S(N)(=O)=O)cc1 [para-toluenesulfonamide]
inactive: 1 nM 3.73% | 8.33 nM 1.88% | 100 nM 1.14% | 833.33 nM 0.12% | 10000 nM -5.38%

Cc1cn([C@H]2C=C[C@@H](CO)O2)c(=O)[nH]c1=O [stavudine]
inactive: 1 nM -1.15% | 8.33 nM 2.97% | 100 nM 4% | 833.33 nM 2.52% | 10000 nM -1.21%

CC(C)n1nnc2cc(C(=O)O)ccc21
inactive: 1 nM 2.69% | 8.33 nM 0.35% | 100 nM -0.23% | 833.33 nM -0.38% | 10000 nM -1.63%

NCC1CC(=O)N(Cc2ccccc2)C1 (stereo not given) [nebracetam]
inactive: 1 nM 2.53% | 8.33 nM 1.25% | 100 nM 1.38% | 833.33 nM 1.16% | 10000 nM 0.26%

COc1ccc(Br)cc1S(=O)(=O)NC(=O)/C=C/c1ccccc1Cc1ccc2ccccc2c1
inactive: 1 nM 1.22% | 8.33 nM 1.19% | 100 nM 1.93% | 833.33 nM 3.35% | 10000 nM -0.51%

O=C(/C=C/c1ccc2ccccc2n1)c1ccncc1
inactive: 1 nM -4.3% | 8.33 nM -0.71% | 100 nM -2.06% | 833.33 nM -1.46% | 10000 nM -3.51%

CCN(Cc1ccc(Cl)nc1)/C(=C/[N+](=O)[O-])NC [nitenpyram]
inactive: 1 nM 0.79% | 8.33 nM -0.17% | 100 nM -0.29% | 833.33 nM -1.84% | 10000 nM 1.08%

Clc1ccccc1CN1CCc2sccc2C1 [ticlopidine]
inactive: 1 nM -1.31% | 8.33 nM -0.14% | 100 nM 0.36% | 833.33 nM 1.94% | 10000 nM -1.5%

C=C[C@H]1CN2CC[C@H]1CC2C(OC(=O)OCC)c1ccnc2ccc(OC)cc12 (stereo in doubt) [quinine-ethyl-carbonate]
inactive: 1 nM 0.47% | 8.33 nM 2.1% | 100 nM 0.07% | 833.33 nM 6.66% | 10000 nM 5.77%
